Screen size: about 320,000 compounds; about 2,100 (0.66%) were called active. Not shown: some 53% with an inconclusive outcome. This is one part of a sample in which actives are shown more often than they occur. Calls follow the shape of the dose curve; as a rule, active = well fitted inhibition curve with a large enough effect in the signal ratio, with a control signal flat (not every such curve was filed as active); inconclusive = small, poorly fitted or top-dose-only effect, or effect the other way, or a change in a side signal; inactive = flat fitted curve, though single readings scatter; the % refers to the signal ratio.
Test: qHTS Assay for Lipid Storage Modulators in Drosophila S3 Cells;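 as to cell number change: cells counted by Cell Tracker Red CMTPX staining in the red channel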
Settings: BODIPY lipid droplet fluorescence, 18-24 h, cells fed with added oleic acid; cell number change: measured here: cell count max response; series mostly up to 46.1 µM
Procedure, shortened: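 Drosophila S3 cells loaded with oleic acid (400 uM, as added) and compounds at several concentrations; lipid droplets imaged by 488-nm laser-scanning cytometry, 500–530 nm intensity and object ratio to cell channel. Percent activity normalized to 20 uM Triacsin C.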
Potency is read from the fitted curve at half-maximal effect.

Structure (SMILES) | Potency | cell number change | outcome
CN(C1CCCC1)C1CCN(C(=O)CNC(=O)/C=C/c2cccc(C(F)(F)F)c2)CC1 | inactive | 8.56% | –
NC(=O)c1c(NC(=O)c2ccc(F)cc2Cl)sc2c1CCC2 | inactive | 3.89% | –
Cc1c(Cl)cccc1NC(=S)N1CCC(N(C)CC2CCCO2)CC1 (stereo unspecified) | inactive | 7.58% | –
Cc1nn(-c2ccccc2)c(Cl)c1/C=N/NC(=O)CNc1n[nH]c(=O)[nH]c1=O | inactive | 11.6% | –
COc1ccc(CN2CCOCCOCCN(Cc3ccc(OC)cc3)CCOCCOCC2)cc1 | inactive | 16% | –
C=CCNC(=S)N1CC2(C)CN(C(=S)NCC=C)CC(C)(C1)C2=O | inactive | 9.2% | –
Cc1ccc(CS(=O)Cc2ccc(C(=O)N3CCN(c4ccccc4)CC3)o2)cc1 (stereo unspecified) | inactive | – | –
COc1cc(/C=C/C(=O)N2C(=O)c3cccc(N)c3C2=O)cc(OC)c1OC | 5.17 µM (active) | -14.5% | –
Cc1c(/C=N/NC(=O)c2cc(Br)ccc2O)c(=O)n(C)c(=O)n1C | 5.8 µM (active) | -6.52% | –
COc1cccc(NC(=O)CCNC(=O)c2ccccc2Cl)c1 | inactive | -13.1% | –
COCCn1c(=S)[nH]c2cc(C(=O)NC(C)C)ccc2c1=O | inactive | – | –
O=C(NCCN1CCOCC1)c1ccncc1 | inactive | -7.07% | –
Cc1ncsc1C(=O)Nc1cccc(C(F)(F)F)c1 | inactive | 22.3% | –
COc1ccc(NC(=O)CCNC(=O)c2ccc([N+](=O)[O-])cc2)cc1S(=O)(=O)N1CCOCC1 | inactive | -1.49% | –
CCOc1ccc(CC(C(=O)NN)C(=O)NN)cc1CN(C)C | 18.4 µM (active) | -6.71% | –
CC(C)c1nc2sc3c(=O)[nH]cnc3c2c2c1CCC2 | inactive | -2.67% | –
CCCCn1c(CN2CCN(c3cccc(Cl)c3)CC2)nc2c1c(=O)n(C)c(=O)n2C | inactive | – | –
COc1ccc(NC(=O)N2Cc3ccccc3CC2C(=O)NC(C)(C)C)cc1 (stereo unspecified) | inactive | -0.759% | –
C/C=C/C(=O)N1CC2(CC(c3cccc(NC(=O)CCCCC)c3)=NO2)C[C@H]1C(N)=O (stereo partly specified) | inactive | 7.84% | –
CC1(C)CSC(=NCc2ccccc2)N1C(=O)c1cccc([N+](=O)[O-])c1 | inactive | 13.5% | –
Cc1cccc(COc2ccc(/C=N/NC(=O)c3nnn(-c4nonc4N)c3C)cc2)c1 | inactive | 11.5% | –

Structure (SMILES) | Potency | cell number change | outcome
O=C(CN1C(=O)CCS(=O)(=O)c2ccccc21)Nc1cccc(Cl)c1 | inactive | -9.4% | –
Cc1ccc(C(=O)Nc2ccc(C(F)(F)F)n(C)c2=O)cc1 | inactive | 11.7% | –
Cc1cc(=O)oc2cc(OCc3ccc(C(=O)OCC(=O)N(C)C4CCS(=O)(=O)C4)cc3)ccc12 (stereo unspecified) | inactive | -7.42% | –
Cc1cc(C)c(C)c(OCCN2CCOCC2)c1 | inactive | -23.8% | –
COc1ccc(S(=O)(=O)N2CCN(c3nc4ccccc4nc3-n3nc(C)cc3C)CC2)cc1 | inactive | -0.676% | –
O=C1Nc2cc(C(=O)N3CCc4ccccc4C3)ccc2S/C1=C\c1ccccc1 | 0.651 µM (active) | 17.1% | –
Cc1nn(-c2ccc(N3CCOCC3)nn2)c(C)c1CCC(=O)NCc1ccc(F)cc1 | inactive | 2.75% | –
CCc1ccc(NS(=O)(=O)c2ccc(OC)c3ncccc23)cc1 | inactive | 5.2% | –
O=C(COC(=O)c1ccccn1)Nc1c(Cl)cccc1Cl | 16.4 µM (active) | -5.33% | –
CCc1ccc(NC(=O)c2nc(S(=O)(=O)Cc3ccccc3)ncc2Cl)cc1 | 1.16 µM (active) | -18.2% | –
O=C(Cc1c(F)cccc1Cl)NCCCn1ccnc1 | inactive | -2.56% | –
O=C(CN(C(=O)c1csnn1)c1ccc(Cl)cc1)NCc1ccc2c(c1)OCO2 | inactive | 3.81% | –
Cc1cc(Cl)c(S(=O)(=O)NC(C(=O)O)c2ccccc2)cc1OCC(N)=O (stereo unspecified) | inactive | 6.34% | –
CCc1c(C(C)S(=O)(=O)c2ccc(C)cc2)[nH]c(=O)n1-c1ccc(C)cc1 (stereo unspecified) | 29.1 µM (active) | -0.34% | –
CN1CCc2nc(NC(=O)c3cccc(S(=O)(=O)N4CCc5ccccc54)c3)sc2C1 | inactive | 12.6% | –
COc1ccc(CC(=O)Nc2ccccc2C(=O)NCCc2ccccc2)cc1 | inactive | 7.51% | –
C/C(=N\O)C1CC(CC(=O)O)C1(C)C (stereo unspecified) | 2.06 µM (active) | 4.13% | –
COC(=O)C(C(=O)OC)C(C[N+](=O)[O-])c1ccc(OC)cc1 (stereo unspecified) | inactive | -3.46% | –
CCOc1c(CNc2nnnn2C)cccc1OC | inactive | 15.4% | –
O=C(CN1CCN(c2ccccc2O)CC1)NC(c1ccccc1)c1ccccc1 | inactive | 6.07% | –
Cc1ccc(CCN=c2c([N+](=O)[O-])nn(-c3ccccc3)n2O)cc1 | inactive | – | –

Structure (SMILES) | Potency | cell number change | outcome
CCOc1ccc(N2C(=O)C3ON(c4ccccc4)C(c4ccco4)C3C2=O)cc1 (stereo unspecified) | inactive | -16.3% | –
CCOC(=O)CNC(=O)CSc1ncnc2c1cnn2-c1ccc(C)cc1 | inactive | -17% | –
COc1ccc(CCNC(=O)Cn2cccc2C(=O)c2ccccc2)c(OC)c1 | inactive | 6.75% | –
Cc1cc(S(=O)(=O)NCc2cccnc2)ccc1-n1cnnn1 | inactive | 2.93% | –
CCOc1ccc(/C=N/NC2=NCCCCC2)cc1 | inactive | 8.72% | –
Cc1ccc(NC(=O)CSc2ccccc2NC(=O)c2cccc(Cl)c2)cc1Cl | inactive | -1.09% | –
Cc1ccc(C(=O)C2=C(O)C(=O)N(Cc3cccnc3)C2c2ccc(Br)cc2)o1 (stereo unspecified) | inactive | 4.99% | –
O=C(OCc1ccc(Cl)c(Cl)c1)c1ccc[nH]1 | inactive | 0.855% | –
O=C(COc1coc(CN2CCN(c3ccccc3)CC2)cc1=O)NCC1CCCO1 (stereo unspecified) | – | – | inactive [at 0.0737 µM]
O=C(CSc1nnc(-c2ccc(F)cc2)o1)NC1CCCCC1 | inactive | 12% | –
COc1ccc(OC)c(/C=C/C(=O)N2C(=O)c3cccc(N)c3C2=O)c1 | 16.4 µM (active) | 10.9% | –
CCOC(=O)c1c(SCC(=O)Nc2nc(C)cs2)nc(=O)[nH]c1C | 13 µM (active) | 11.9% | –
CCOc1ccc(-c2cc(C(=O)OC)nc3c2c(=O)n(C)c(=O)n3C)cc1 | inactive | 0.241% | –
CCc1ccc(N(CC(=O)NC(C)C)C(=O)CCC(=O)Nc2ccccn2)cc1 | inactive | -21% | –
O=C(O)c1ccc(-n2ccnc2)c([N+](=O)[O-])c1 | inactive | 9.03% | –
CC(C)(C)c1ccc(S(=O)(=O)/N=C2\C=C(NS(=O)(=O)c3ccccc3)C(=O)c3ccccc32)cc1 | inactive | -1.8% | –
Cc1ccccc1OCC(=O)OCC(=O)N1CCCc2ccccc21 | inactive | – | –
Cc1ccc(CS(=O)(=O)CC(C)(O)c2ccccc2)cc1 (stereo unspecified) | inactive | 15.3% | –
CN(C)CCn1c2ccccc2c2nc3ccc([N+](=O)[O-])cc3cc21 | 7.31 µM (active) | -46.5% | –

Source: PubChem BioAssay AID2685 (National Center for Advancing Translational Sciences (NCATS), 2010)
